Test results taken from PubChem BioAssay AID588489 (Sanford-Burnham Center for Chemical Genomics, 2011).
In all, about 360,000 compounds went through this assay and about 1,300 (0.36%) were called active. The entries come from a sample that favours actives as a whole. Values without a mark were called inactive. Cut-off read from the data, not from the text of the source: active = inhibition above about 35% (passing the limit was not always enough); inactive = the rest.

The compounds below were run against Polyadenylate-binding protein 1 (Homo sapiens) (UniProt P11940) (assay: PAM2 peptide displacement from PABP1 MLLE – biochemical, fluorescence polarization, FITC-PAM2, GST-MLLE, primary screen (AID 588489;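 note: plate controls were DMSO wells with GST-MLLE for no effect and wells lacking GST-MLLE protein for full effect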)). Conditions: at 20 µM, active compounds read high.
Polyadenylate-binding protein 1 (Homo sapiens), sequence (P11940 whole entry, looked up): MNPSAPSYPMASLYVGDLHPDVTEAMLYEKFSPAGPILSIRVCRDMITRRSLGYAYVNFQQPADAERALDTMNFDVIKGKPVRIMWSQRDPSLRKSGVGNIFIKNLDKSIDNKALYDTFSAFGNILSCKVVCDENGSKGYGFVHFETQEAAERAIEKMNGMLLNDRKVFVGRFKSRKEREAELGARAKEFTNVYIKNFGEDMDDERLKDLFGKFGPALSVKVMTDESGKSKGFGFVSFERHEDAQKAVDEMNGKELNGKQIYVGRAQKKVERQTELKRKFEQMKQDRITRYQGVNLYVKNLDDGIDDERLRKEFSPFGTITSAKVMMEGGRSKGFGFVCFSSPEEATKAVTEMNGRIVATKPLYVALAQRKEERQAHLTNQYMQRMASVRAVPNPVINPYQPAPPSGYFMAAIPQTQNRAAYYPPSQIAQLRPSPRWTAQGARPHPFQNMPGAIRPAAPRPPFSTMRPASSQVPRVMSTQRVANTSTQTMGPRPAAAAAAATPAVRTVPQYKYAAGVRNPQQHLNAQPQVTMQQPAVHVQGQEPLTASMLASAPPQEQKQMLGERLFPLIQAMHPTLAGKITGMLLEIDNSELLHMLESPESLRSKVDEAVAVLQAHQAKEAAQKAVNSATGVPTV

Compound | inhibition
CC(=O)Nc1ccc(SCC(=O)NC(=O)c2ccc(Cl)cc2)cc1 | 15.4%
CCOC(=O)C1CCCN(S(=O)(=O)c2ccc3c(c2)C(C)(C)C(=O)N3C)C1 (stereo unspecified) | 0.52%
CC1CCCC(C)N1C(=O)CN1CCN(c2nc(-c3ccc(F)cc3)cs2)CC1 (stereo unspecified) | -7.72%
C=CC1=C(C(=O)O)N2C(=O)[C@@H](NC(=O)/C(=N\OCC(=O)O)c3csc(N)n3)[C@H]2SC1 | 41% (active)
CC(C)(C)OC(=O)N/N=C/c1ccc(C(=O)O)cc1 | -10.6%
CCOC(=O)c1c(NC(=O)C(C)Sc2c[nH]c3ccccc23)sc2c1CCC2 (stereo unspecified) | 2.56%
Cc1cc(Cl)ccc1C(=O)C1CCCN(C(=O)CCN2CCCO2)C1 (stereo unspecified) | -4.82%
NNC(=O)CNC(c1ccccc1)c1cc(Cl)ccc1NC(=O)c1ccccc1 (stereo unspecified) | -2.37%
COc1ccc(Nc2cc(Cl)ccc2C(=O)O)cn1 | 41.8% (active)
O=C(CSC(=S)N1CCCCC1)c1c(F)cccc1F | -3.59%
CC(=O)Nc1ccc(SCC(=O)Nc2ccccc2Oc2ccccc2)cc1 | 38.1% (active)
Cn1cnnc1SCc1nnc(-c2ccccc2Br)o1 | -6.49%
Cc1cc(C)c2c(-n3cccc3)c(C(=O)NNS(=O)(=O)c3ccc(F)cc3)sc2n1 | -3.3%
COc1ccc(-c2nc(CS(=O)CC(=O)NCc3ccccc3)c(C)o2)cc1OC (stereo unspecified) | 19.8%
O=C1NCCn2nc3ccccc3c21 | 0.33%
CC1COc2ccccc2N1C(=O)c1ccc(F)cc1 (stereo unspecified) | -13.6%
CCn1ncc(C2=NOC(C(=O)Nc3ccccc3C(=O)OC)C2)c1C (stereo unspecified) | 10.5%
O=C(NC(=S)Nc1ncccn1)c1ccccc1Br | 42.1% (active)
Cc1cc(C)cc(C(=O)N2CCN=C2SCc2ccc([N+](=O)[O-])cc2)c1 | 34.7%
CCOC(=O)N1CCN(C(c2cccnc2)c2ccc3cccnc3c2O)CC1 (stereo unspecified) | 37.9% (active)
CC(=O)Nc1ccc(S(=O)(=O)Oc2ccc(Br)cc2C(=S)N2CCOCC2)cc1 | 5.89%
O=C(CN1C(=O)COc2ccc(Cl)cc21)N1CCOCC1 | 8.9%
Cc1cccc(CC(=O)N2CCN=C2SCc2ccc([N+](=O)[O-])cc2)c1 | 40.2% (active)
CCOC(=O)C1CCCCN1Cc1ccc(OC)c(OC)c1OC (stereo unspecified) | 0.49%

Compound | inhibition
NS(=O)(=O)c1ccc(CCNC(=O)c2ccc([N+](=O)[O-])cc2[N+](=O)[O-])cc1 | 5.05%
Cc1ccc(C2=NN(C)c3nc4ccccc4n3C2)cc1 | -3.04%
Cc1cc(-c2csc(N)n2)c(C)n1-c1ccccc1 | -12.2%
COc1ccc(C(C)(C)C)cc1NC(=O)CN(C)C1=NS(=O)(=O)c2ccccc21 | -40.4%
CC(=O)Nc1cc(-c2ccc(N3CCN(C)CC3)cc2)cn2c(-c3ccc(F)cc3)cnc12 | -30.8%
CC(NC(=S)Nc1ccc(OC(F)F)cc1)c1ccc(F)cc1 (stereo unspecified) | -13.4%
Cc1cccc(NC(=O)CSC(N)=O)c1C | 38.8% (active)
CN(C(=O)CCN1C(=O)/C(=C/c2ccccc2F)SC1=S)C1CCS(=O)(=O)C1 (stereo unspecified) | 47.2% (active)
CC1CCN(C(=S)NC(=O)c2ccccc2Br)CC1 | 15%
CCOc1ccc(Cn2c(SCCCCC#N)nc3c2c(=O)n(C)c(=O)n3C)cc1OCC | 44% (active)
O=S(=O)(Oc1ccccc1C(=S)N1CCOCC1)c1ccc(Cl)cc1 | 44.5% (active)
COc1ccccc1C(=O)NC(=S)Nc1ccccc1N1CCCCC1 | 14.7%
CCc1c(O)nc(SCC(=O)Nc2ccccc2)n(C(C)CC)c1=O (stereo unspecified) | 48% (active)
CCOC(=O)C(C)n1cnc2c(nnn2-c2cccc(OC)c2)c1=O (stereo unspecified) | 1.6%
C=CCc1cccc2cc(C(=O)NC3CCCC3)c(=O)oc12 | 6.38%
CC1(C)C2CC=C(/C=N/NC(=O)c3ccc(Cl)cc3)C1C2 (stereo unspecified) | 10.7%
CN(C)CCCNC(=S)N1CCN(c2nc(-c3ccccc3)cs2)CC1 | -128%
CCOC(=O)N1CCN(C(=O)C2CCN(c3ncnc4c3sc3cccc(F)c34)CC2)CC1 | -13.7%
CCOC(=O)Cc1cc(=O)[nH]c(/N=C(\N)Nc2ccc(OC)cc2)n1 | 3.52%
CN1OC[C@@H]2CN(S(=O)(=O)c3cccc(C(F)(F)F)c3)[C@H](c3ccc(-c4cc5ccccc5o4)cc3)C[C@@H]21 | -4.18%
CC1=NOC(=O)/C1=C\c1ccccc1 | 25.2%
O=C(NCCC(=O)N1O[C@@H]2C=C[C@H]1C2)OCC1c2ccccc2-c2ccccc21 | -4.15%
Cc1ccnc(SC2CC(=O)N(c3ccccc3)C2=O)n1 (stereo unspecified) | 38.2% (active)
COc1ccccc1-n1c(SCC(=O)Nc2ccc(Cl)cc2)nc(O)c(Cc2ccccc2)c1=O | 18.6%

Compound | inhibition
O=S(=O)(c1ccc(F)cc1)N1CC=C(c2ccccc2)CC1 | -8.32%
COc1ccccc1C(=O)Oc1ccc(N2C(=O)CCC2=O)cc1 | -2.33%
CC12CCC(C(=O)N3CCN(c4ncccn4)CC3)(c3nc4ccccc4nc31)C2(C)C (stereo unspecified) | 14.9%
CCOC(=O)C1=C(CSc2nnnn2C)N(C)C(=O)NC1c1ccccc1 (stereo unspecified) | -3.23%
COc1ccc(C(=O)N2CCN(c3ccc(C(C)=O)cc3F)CC2)cc1S(=O)(=O)NC1CC1 | 0.55%
COCCn1c(N)c(N(Cc2ccccc2)C(=O)C2CCCCC2)c(=O)[nH]c1=O | -2.43%
Nc1cccc2c1C(=O)N(Cc1nnc(-c3ccccc3Br)o1)C2=O | 41.2% (active)
Cc1cccc(OCCNC(=S)NC(=O)c2cccnc2)c1 | 22%
COc1ccc(Nc2ccc([N+](=O)[O-])cn2)cn1 | 48.7% (active)
CCc1nc2cccnc2n1-c1ccc(C(=O)O)cc1 | 58.3% (active)
O=C(CC1CCCCC1)NCc1ccco1 | 2.87%
C=CC1=C(C(=O)O)N2C(=O)[C@@H](NC(=O)/C(=N/OCC(=O)O)c3csc(N)n3)[C@H]2SC1 | 30.8%
O=C(NCc1cc(F)cc(C(F)(F)F)c1)C1CCC(=O)N(C2CCCC2)C1 (stereo unspecified) | 2.19%
CCn1c(CNC(=O)c2ccc(OC)c(OC)c2)nnc1SCC(=O)Nc1ccccc1 | -12%
O=C(NC1(C(F)(F)F)N=C2SCCN2C1=O)c1ccco1 (stereo unspecified) | 35.9%
O=C(CSc1nnnn1-c1ccccc1)NCc1ccco1 | -13.1%
Cc1c(C)c(C)c(S(=O)(=O)NCCc2ccccn2)c(C)c1C | -6.36%
NC(CSC12CC3CC(CC(C3)C1)C2)C(=O)O (stereo unspecified) | 11.7%
Cc1ccccc1NC(=O)CCOc1ccccc1 | 4.98%
O=C(Cc1ccc(Cl)cc1)NC(=S)Nc1ccccc1O | 37.5% (active)
Nc1nc(C23CC4CC(CC(C4)C2)C3)cs1 | -0.54%
O=C(CN1CCOCC1)Nc1c(-c2ccccc2)c2cc(Br)ccc2[nH]c1=O | 7.03%
Cc1cccc(-n2c(N)c(C(=O)N3CCN(C)CC3)sc2=S)c1 | 3.33%
Cc1ccc(C)c(S(=O)(=O)N2CCCOC2CNC(=O)C(=O)NC2CCCCC2)c1 (stereo unspecified) | -1.96%

Compound | inhibition
Cc1nnc(SCC(=O)N2CCOCC2)[nH]c1=O | 11.7%
CCCCOc1ccc(C(=O)NCC(=O)OCC(=O)N2CCN(S(=O)(=O)c3ccc(C)cc3C)CC2)cc1 | -5.79%
CCOc1cc(C(=S)N2CCOCC2)ccc1O | 20.9%
COc1ccc(C(=O)C[n+]2ccc(N)c(C)c2C)cc1 | -11.1%
O=C1c2ccccc2C(=O)N1CCc1nn[nH]n1 | -10.4%
O=C(O)C1CCCN1c1nc(Cl)ccc1[N+](=O)[O-] (stereo unspecified) | 51.9% (active)
CCOC(=O)CSc1nc(C)c(Oc2ccc(Cl)cc2Cl)c(=O)[nH]1 | -8.63%
O=C(Cn1cnc2c(OCc3ccccc3)ncnc21)NCc1nc2ccccc2[nH]1 | 6.52%
COc1ccc(C)cc1NC(=S)N1CCOCC1 | -27.2%
O=C1CCCC(O)=C1N=Nc1ccc2ncsc2c1 | 45.2% (active)
COc1ccc2c(c1)C(NS(=O)(=O)OCC(Cl)(Cl)Cl)CCC2 (stereo unspecified) | -0.88%
O=C(c1ccc(N2CCOCC2)c([N+](=O)[O-])c1)N1CCN(S(=O)(=O)c2cccs2)CC1 | -8.8%
CC(C)CNC(=O)C1(C)CCCN1C(=O)CSc1ccccc1 (stereo unspecified) | 10.8%
COC(=O)c1c(C)oc2ccc(N(C(=O)Oc3ccccc3)S(=O)(=O)c3ccccc3)cc12 | 9.28%
CCCCn1c(SCC(=O)NCCc2ccc(OC)c(OC)c2)nc2c1c(=O)n(C)c(=O)n2C | 4.31%
O=C(COC(=O)/C=C/c1nc2ccccc2s1)Nc1ccccc1Oc1ccccc1 | -5.84%
COc1ccc(-c2nc(CS(=O)CC(=O)NCc3cccnc3)c(C)o2)cc1OC (stereo unspecified) | 23.2%
CCCCCC1CCC(c2nnc(SCC(C)=O)o2)CC1 (stereo unspecified) | -9.06%
O=C1CSC2=NCN(c3ccccc3)CN12 | -6.21%
CCOc1ccccc1NC(=S)NC(=O)CCc1ccccc1 | 17.8%
CC(=O)Nc1cc(-c2ccccc2F)cn2c(-c3cccc(C(F)(F)F)c3)cnc12 | -12.1%
COC(=O)C1=C(C(=O)OC)C(c2cc([N+](=O)[O-])ccc2O)c2sc(=O)[nH]c2S1 (stereo unspecified) | 40.3% (active)
CC(C)(C)[C@H]1C=C(C(=O)NCc2ccccc2)O[C@@H](OCc2ccc(CO)cc2)C1 | -0.14%
Cc1[nH]c(N)nc(=S)c1CCCNc1ccccc1 | 40.1% (active)
